HCMV inh: blocks human cytomegalovirus replication; HFF cells, HCMV-luciferase reporter, 72 h; hits give low values; activity change, negative = inhibition, % at 57.5 µM; actives 4.5% (n = 410,000); in the data active = activity change below about -60%; inconclusive = no clear call, values can overlap the other calls; inactive = above about -39%
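Screen run at 2 compound doses on HFFs infected with reporter HCMV, MOI 1 PFU/cell. Luciferase activity from cell lysates at 72 h post infection gave inhibition relative to buffer-only and Salinomycin wells.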
Pf growth 96h: P. falciparum growth inhibition at 96 hour, primary screen for plastid delayed-death inhibitors | AID 504834 | actives 6.9% (n = 320,000) | Potency, µM (highest dose often 28.7 µM), most hits filed as inhibitors | P. falciparum luciferase reporter growth, 96 h
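Infected RBCs, 2% Hct / 0.05% parasitemia final; luciferase-reporter P. falciparum; cpd 96 h, 37 C, 5% CO2; luciferase detection reagent; luminescence.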
Sm TGR block: S. mansoni TGR enzyme inhibition | Q962Y6 | purified TGR, DTNB reduction, TNB absorbance 405 nm | actives 3% (n = 360,000) | Potency, µM (series often up to 114 µM), usual class: inhibitors; also: nearly all actives have a fitted effect of over 60% in size
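First, TGR (20 nM dispensed) and NADPH were mixed with compound. Second, a 15 min room-temperature incubation followed. Third, further NADPH and then DTNB were added to start the reaction. Finally, TNB absorbance was monitored kinetically.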
Pf growth 48h: inhibits P. falciparum growth in the first generation, 48 h | AID 504832 | actives 5.9% (n = 310,000) | P. falciparum luciferase growth in erythrocytes, 48 h | Potency, µM (series often up to 28.7 µM), most hits filed as inhibitors
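Luminescence readout; reporter = integrated firefly luciferase in P. falciparum. RBC culture at 2% hematocrit, 0.1% parasitemia final, 37 C/5% CO2; decreased signal taken as growth inhibition.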
Giardia FBPA inh: inhibitors of Giardia lamblia fructose-1,6-bisphosphate aldolase. A8B2U2. purified Giardia FBPA. Potency, µM (titrated, usually from 59.6 µM), most hits filed as inhibitors. actives 0.71% (n = 290,000); also: nearly all actives have a fitted effect of over 55% in size
Target sequence (A8B2U2 whole entry, looked up): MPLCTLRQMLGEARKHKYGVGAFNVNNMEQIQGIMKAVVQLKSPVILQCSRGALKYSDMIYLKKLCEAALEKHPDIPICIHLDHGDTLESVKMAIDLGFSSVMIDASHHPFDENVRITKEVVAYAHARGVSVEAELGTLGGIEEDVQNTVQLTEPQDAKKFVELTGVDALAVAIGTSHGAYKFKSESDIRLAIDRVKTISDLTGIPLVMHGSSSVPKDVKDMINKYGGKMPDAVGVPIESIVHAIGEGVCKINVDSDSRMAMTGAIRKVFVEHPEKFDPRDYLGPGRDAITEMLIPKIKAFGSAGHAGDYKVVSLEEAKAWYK
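Giardia FBPA (40 nM reagent) was preincubated 10 min at RT with compound (up to 57.5 uM final), then substrate plus GAPDH/TPI/NAD/arsenate coupling system with diaphorase/resazurin was added; resorufin fluorescence (525/598 nm) was read after 20 min.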
Hits are given with their value; i = inactive; ? = inconclusive; nt = no result shown; ! = repeats disagree; [ ] = dose if it differs, or a comment. Most compounds without a hit are left out; they make up all but 14% or so of the library. Unless noted, calls follow the shape of the dose curve; as a rule, active = well fitted curve in the direction sought with a large enough effect; inconclusive = small, poorly fitted or top-dose-only effect, or another doubt; inactive = no such curve, though single readings can be large; an effect the other way counts as inactive or inconclusive.

SMILES | HCMV inh | Pf growth 96h | Sm TGR block | Pf growth 48h | Giardia FBPA inh
Cc1ccc(NC(=O)c2cc(S(=O)(=O)N3CCCCCC3)ccc2F)cc1F | i | nt | i | nt | nt
Cc1ccccc1-c1nc(CS(=O)CC(=O)NC2CCCC2)c(C)o1 (centres undefined) | i | i | i | i | nt
CC1=C(C(=O)Nc2cccnc2)C(c2cccnc2)n2nc(-c3cccs3)nc2N1 (centres undefined) | i | 9.3µM | i | i | i
Cc1cccc(OCCCn2c(=O)oc3ccc(C)cc32)c1 | -80 | ? | i | i | i
CN(C)c1ccc(C(=O)N2CCN(c3cc(C(F)(F)F)nc4ccccc34)CC2)cc1 | i | 13µM | i | ? | i
O=C(NCc1ccc(F)cc1)c1cc(C2CCCN(C(=O)C3CCCCC3)C2)on1 (centres undefined) | i | nt | nt | nt | nt
Cc1ccc(OCC(=O)N/N=C/C=C/c2ccco2)cc1 | i | ? | ? | i | i
CCOC(=O)c1c(NC(=O)C(C)Sc2cn(CCNC(=O)c3ccc(OC)c(OC)c3)c3ccccc23)sc2c1CCC2 (centres undefined) | -108 | nt | i | nt | nt
CC1=C(C(=O)O)N2C(=O)[C@@H](NC(=O)C(N)C3=CCC=CC3)[C@H]2SC1 (some centres undefined) | nt | nt | nt | nt | i
Cn1c(=O)oc2cc(S(=O)(=O)N3CCCC(C(=O)NC4CCCc5ccccc54)C3)ccc21 (centres undefined) | -90 | ? | i | nt | i
COc1ccc(S(=O)(=O)N2CCOCC2)cc1C(=O)NC1CCCCCC1 | i | ? | i | i | nt
O=C(Nc1cc2c3c(c1)C1CCCC1CN3CC1CCCC21)c1ccccc1 (centres undefined) | -69 | i | i | 13µM | i
CCN(CC)CCNC1=NCCn2c1cc1cc(OC)ccc12 | i | ? | i | nt | i
CCOc1ccc(N2CC(c3nc4ccccc4n3CCOc3ccccc3)CC2=O)cc1 (centres undefined) | i | nt | i | nt | nt
Cc1ccc(N(Cc2cc(=O)[nH]c3ccccc23)C(=O)CCl)c(C)c1 | -97 | 6.6µM | 13µM | 9.3µM | i
CC(=O)c1ccc(OCC(O)CN2CCN(Cc3ccc4c(c3)OCO4)CC2)cc1 (centres undefined) | i | 4.1µM! | i | i | i
CCOc1ccccc1Nc1nc(-c2cccnc2)cs1 | i | i | i | 13µM | i
CS(=O)(=O)c1ccc(C(=O)OCC(=O)NC23CC4CC(CC(C4)C2)C3)cc1[N+](=O)[O-] | i | i | 2.8µM | i | i
COc1ccc(CC(=O)N2CCN(c3ccccc3F)CC2)cc1OC | i | i | i | i | i
N#Cc1cc(N)ccc1-n1cccc1 | i | i | i | i | i
CC(C)(C)CC(C)(C)c1ccc(OCCO)cc1 | nt | ? | nt | i | nt
COc1cc(OC)c(-c2cc(C(=O)NCc3ccc(F)cc3)c3c(-c4ccccc4)[nH]nc3n2)cc1OC | -93 | nt | i | nt | nt
Cc1nc(-c2ccc(C)c(N3CCN(C(=O)Nc4cccc(Cl)c4C)CC3)c2)no1 | -87.5 | nt | i | nt | nt
COc1ccc(CCNC(=O)c2ccc3c(c2)nc2n3CCOC2)cc1OC | i | nt | i | nt | nt
COC(=O)c1cc2ccsc2n1CC(=O)Nc1cc(Cl)ccc1OC | -97 | i | i | ? | i
SMILES | HCMV inh | Pf growth 96h | Sm TGR block | Pf growth 48h | Giardia FBPA inh
O=C(NCc1ccncc1)C1CCN(S(=O)(=O)c2cccc(C(F)(F)F)c2)CC1 | i | ? | i | i | i
Cc1ccccc1-c1nc(CS(=O)CC(=O)NC2CC2)c(C)o1 (centres undefined) | i | i | ? | i | nt
Cc1nc(N2CCN(Cc3ccc4c(c3)OCO4)CC2)c2oc3ccccc3c2n1 | i | nt | nt | nt | nt
O=C(Nc1ccc(S(=O)(=O)C(F)F)cc1)c1ccc2c(=O)n3c(nc2c1)CCC3 | i | ? | i | ? | nt
CCOC(=O)Oc1c(OC)cc(C(=O)O[C@H]2C[C@H]3CN4CCc5c([nH]c6cc(OC)ccc56)[C@@H]4C[C@H]3[C@@H](C(=O)OC)[C@@H]2OC)cc1OC | nt | 1.3µM | nt | 1.6µM | i
CC(=O)N1CCCc2cc(S(=O)(=O)N3CCCC(C(=O)Nc4ccc(C)c(F)c4)C3)ccc21 (centres undefined) | i | nt | i | nt | nt
CCc1cc2c(=O)c(-c3ccc4c(c3)OCO4)coc2c(CN(C)C)c1O | i | 13µM | i | 9.3µM | i
COc1ccc(N(Cc2cc(=O)[nH]c3ccccc23)C(=O)c2ccco2)cc1 | i | ? | 32µM | ? | i
Cc1ccc(-c2nn[nH]n2)cc1 | i | i | i | i | ?
O=C(Nc1ccc(C(=O)NC2CCCCC2)cc1)c1cncc(Br)c1 | i | i | i | i | i
CCOc1ccccc1N1CC(c2nc3ccccc3n2CCOc2ccccc2)CC1=O (centres undefined) | i | nt | i | nt | nt
CN(C)C(=O)c1cc(Cl)ccc1Sc1cc(Cl)ccc1Cl | i | i | i | nt | i
CC(=O)N1CCCc2cc(S(=O)(=O)N(CCN(C)C)Cc3ccccc3)ccc21 | i | nt | i | nt | nt
O=C(NCCn1cc(SCc2ccc(C(F)(F)F)cc2)c2ccccc21)c1ccccc1F | i | nt | i | nt | nt
O=C(CCSCc1ccccc1F)N1CCN(c2ccc(F)cc2)CC1 | i | nt | i | nt | nt
CC(=O)O[C@H]1[C@H](C)OC=C[C@@H]1OC(C)=O | ? | i | i | i | i
OC1(c2ccc(Cl)cc2)CCN(Cc2cn[nH]c2-c2ccccc2)CC1 | ? | 9.3µM | i | ? | i
CCCCN(CC)S(=O)(=O)c1ccc2c(c1)CCCN2C(C)=O | i | 13µM | i | ? | i
Cc1c(CC(=O)N2C[C@H]3C[C@@H](C2)c2cccc(=O)n2C3)c(=O)oc2c(C)c(O)ccc12 | i | i | i | i | i
CCCCC[n+]1ccn(C2=C([O-])c3ccccc3C(=O)/C2=N\S(=O)(=O)c2ccc(Br)cc2)c1 | i | ? | i | 1.85µM | ?
CCOc1ccc(N(CC(=O)NCc2ccc(F)cc2)C(=O)c2snc(C(N)=O)c2N)cc1 | i | i | i | i | i
CC(=O)N1CCCc2cc(S(=O)(=O)N3CCC(N(C)C(C)C)CC3)ccc21 | i | nt | i | nt | nt
CS(=O)(=O)c1oc(-c2ccc(F)cc2)nc1S(=O)(=O)c1ccc(Cl)cc1 | -96 | nt | 0.71µM | nt | nt
CCNC(=O)C1CCCN(C(=O)c2ccc(F)c(Cl)c2)CC1 (centres undefined) | i | nt | nt | nt | nt

Compound activity as filed in PubChem.
